Compound activity: PubChem, National Center for Advancing Translational Sciences (NCATS)
Cycloheximide cs = counter-screen for Shiga toxin inhibitors: cycloheximide protein synthesis inhibition; cell reporter, cycloheximide protein synthesis inhibition counterscreen; max response, %; AID 2314; hit rate 12% among 300,000; in the data active means max response mostly above about 13%, no sharp cut-off; inactive means mostly below about 14%; further: read at 38.3 µM for the half of the compounds with a filed dose
Shiga inhibitor = inhibitors of Shiga toxin in Vero cells. Vero cells, Shiga toxin protein synthesis inhibition reporter. AID 2315. hit rate 9.2% among 290,000. inhibition, % at 38.7 µM; in the data active means inhibition mostly above about 28%, no sharp cut-off; inactive means mostly below about 43%
FBPA Giardia inh = blocks Giardia fructose-bisphosphate aldolase activity; Potency, µM (highest dose often 59.6 µM), hits mostly inhibitors; purified Giardia FBPA; hit rate 0.71% among 290,000; further: nearly all actives have a fitted effect of over 55% in size
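Giardia FBPA (40 nM reagent) was preincubated 10 min at RT with compound (up to 57.5 uM final), then substrate plus GAPDH/TPI/NAD/arsenate coupling system with diaphorase/resazurin was added; resorufin fluorescence (525/598 nm) was read after 20 min.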
TbPYK inhibitor = inhibitors of Trypanosoma brucei pyruvate kinase. TbPYK enzyme, Kinase-Glo Plus ATP luminescence, 45 min. Potency, µM (doses to about 76.8 µM), actives largely listed as inhibitors. hit rate 0.12% among 410,000. AID 624173; further: nearly all actives have a fitted effect of over 50% in size
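Assay buffer: 50 mM TEA pH 7.2, 100 mM KCl, 10 mM MgCl2, 0.05% BSA, 0.01% Tween-20. Pyruvate kinase from T. brucei plus substrate met compound, then ADP (130 uM final). Luminescence was read post 45 min RT.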
Sm TGR inh = S. mansoni TGR enzyme inhibition; purified TGR, DTNB reduction, TNB absorbance 405 nm; Potency, µM (highest dose often 114 µM), actives largely listed as inhibitors; hit rate 3% among 360,000; AID 485364; further: nearly all actives have a fitted effect of over 60% in size
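Kinetic colorimetric format: TGR-catalysed, NADPH-driven DTNB reduction monitored via TNB absorbance. Enzyme dispensed at 20 nM; compound exposure 15 min at room temperature before reaction start.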
LmPK inhibitor = LmPK (Leishmania mexicana) enzyme inhibition | Q27686 | purified LmPK, Kinase-Glo ATP luminescence, 1 h | Potency, µM (series often up to 57.5 µM), actives largely listed as inhibitors | hit rate 0.37% among 290,000
Target sequence (Q27686 whole entry, looked up): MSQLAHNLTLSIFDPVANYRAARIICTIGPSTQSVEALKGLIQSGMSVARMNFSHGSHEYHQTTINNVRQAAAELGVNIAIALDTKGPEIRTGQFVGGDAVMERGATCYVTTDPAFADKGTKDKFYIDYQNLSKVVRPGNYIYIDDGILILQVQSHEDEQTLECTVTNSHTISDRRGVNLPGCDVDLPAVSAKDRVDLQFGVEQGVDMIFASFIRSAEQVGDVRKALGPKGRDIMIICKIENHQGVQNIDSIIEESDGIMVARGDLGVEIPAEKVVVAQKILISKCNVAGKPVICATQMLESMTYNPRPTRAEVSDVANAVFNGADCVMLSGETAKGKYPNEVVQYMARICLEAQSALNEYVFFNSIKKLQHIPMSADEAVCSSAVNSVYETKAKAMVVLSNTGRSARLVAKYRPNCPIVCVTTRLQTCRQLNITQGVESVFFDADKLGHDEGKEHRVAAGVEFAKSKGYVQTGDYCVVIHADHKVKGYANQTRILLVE
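Pyruvate kinase activity monitored as ATP production (luciferase luminescence). Conditions: 0.1 nM enzyme, 0.5 mM PEP, 0.1 mM ADP, 1 h, RT; normalized against uninhibited and no-enzyme wells.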
A number is an active result; i = inactive; ? = inconclusive; nt = not tested or not shown; + = active, no number; [ ] = another dose, or the depositor's remark. The entries come from a sample that favours hits as a whole. Unless noted, the call rests on the fitted dose curve; in most records, active means well fitted curve in the direction sought with a large enough effect; inconclusive means small, poorly fitted or top-dose-only effect, or another doubt; inactive means no such curve, though single readings can be large; an effect the other way counts as inactive or inconclusive.

SMILES	Cycloheximide cs	Shiga inhibitor	FBPA Giardia inh	TbPYK inhibitor	Sm TGR inh	LmPK inhibitor
N#Cc1nc(COc2cccc(Cl)c2)oc1NCc1ccncc1	18	i	i	i	?	i
COc1ccccc1N1CCN(C(=O)CN2C(=O)COc3ccc(S(=O)(=O)N4CCOCC4)cc32)CC1	nt	nt	nt	i	i	nt
CC(=O)c1ccc(Nc2nc(N3CCOCC3)nc(N3CCOCC3)n2)cc1	17.2	i	i	i	i	i
Cc1nc2cc(N)ccc2n1C1CCCCC1	i	i	i	i	i	i
COc1cccc(C(=O)NC(=S)NCc2ccco2)c1	23	40	i	i	?	i
CCOC(=O)Cc1nc(-c2ccc(Cl)cc2)n[nH]1	25.8	i	i	i	i	i
CCC(Sc1nc(C)cc(=O)[nH]1)C(=O)Nc1nc2c(s1)CCCC2 (stereo not drawn)	14.9	42.0	i	i	i	i
COc1ccc(Nc2ncnc3ccccc23)c(OC)c1	i	i	i	i	i	i
Cc1ccc(C)c(NC(=O)CN(C)C(=O)/C=C/c2ccco2)c1	i	i	i	i	i	i
COc1ccc(NC(=O)c2sccc2C)cn1	43	89	i	i	i	i
CN1CCN(C(=S)Nc2ccc(Cl)cc2Cl)CC1	16	i	i	i	i	i
N#C/C(=N\Nc1ccccc1[N+](=O)[O-])C(=N)N1CCCCC1	30.6	66.9	i	i	i	i
Cc1ccc(C(=O)Nc2ccc(C(=O)N/N=C/c3cccnc3)cc2)cc1	i	i	i	i	i	i
CC(C)C(=O)NCCc1nc(-c2ccccc2Cl)no1	nt	nt	nt	i	nt	nt
Cc1ccc(Cl)cc1NC(=S)N1CCC(c2ccccc2)C1 (stereo not drawn)	26	i	i	i	i	i
Fc1cccc(F)c1CN1CCN(c2ccc(Cl)cc2)CC1	i	i	i	i	i	i
O=C(COCc1cc(-c2cccs2)on1)NCc1ccc(F)cc1	nt	nt	nt	i	i	nt
O=C(Cn1ncc2c3ccccc3n(Cc3ccc(F)cc3)c2c1=O)NCCCN1CCCCC1	nt	nt	nt	i	i	nt
CCOc1ccc(NCc2cccn2-c2nnc(N3CCC(C(=O)NCCCN4CCCCC4)CC3)s2)cc1	16.7	22.7	nt	i	i	i
Cc1ccc(C(=O)OCC(=O)Nc2cccc(S(=O)(=O)N3CCCCC3)c2)s1	nt	nt	nt	i	nt	nt
CC(/C=C/c1ccc(OCc2ccccc2)cc1)=N\O	60	77	i	i	i	i
O=C(CSc1nc2ccccc2[nH]1)c1ccccc1F	40.2	91.6	i	i	i	i
CC(=O)c1ccc(NC(=O)COC(=O)c2ccccc2N=Nc2ccc(N(C)C)cc2)cc1	49	99	i	i	i	i
Cc1occc1C(=O)Nc1ccc2c(c1)OCO2	37.1	78.2	i	i	i	14.1µM
O=C(c1cc2ccccc2oc1=O)N(Cc1ccccc1F)C1CCS(=O)(=O)C1 (stereo not drawn)	31.0	59.8	i	i	i	i
SMILES	Cycloheximide cs	Shiga inhibitor	FBPA Giardia inh	TbPYK inhibitor	Sm TGR inh	LmPK inhibitor
CCCNC(=O)CS(=O)Cc1nc(-c2ccc(OC)cc2)oc1C (stereo not drawn)	i	i	i	i	50.1µM	i
COc1ccc(Nc2ccnc3ccccc23)cc1	17.6	i	i	i	i	i
Cc1ccc(C(=O)N2CCN(c3ccc(NC(=O)c4ccc(Br)o4)cc3)CC2)cc1	i	i	i	i	i	i
CC(=O)Nc1cccc(C(=O)N(CCc2ccccc2)Cc2ccccc2)c1	28	i	nt	i	i	i
COC(=O)Cc1ccc(NC(=S)NCC(C)C)cc1	16	i	i	i	i	i
O=C(Nc1ccccc1)Nc1cccc(Cl)c1Cl	37.4	+	i	i	i	i
COc1ccccc1OCCOC(=O)Nc1ccccc1	13	26	i	i	i	i
CCc1cc2cc(C(=O)Nc3ccccc3F)sc2s1	29.7	96.6	i	i	?	i
COc1ccc(C2=NNC(c3cccnc3)=Nc3ccccc32)cc1	i	i	i	i	nt	i
C=CCOC(=O)C1=C(C)NC(=O)NC1c1ccc2c(c1)OCO2 (stereo not drawn)	i	i	i	i	?	i
CC1CCN(Cc2nnnn2CCCC(=O)NCCN2CCOCC2)CC1	i	i	nt	i	i	i
O=C(Nc1ccc2oc(-c3ccc(F)cc3)nc2c1)c1ccccc1F	i	39	i	i	i	i
CSc1ccccc1NC(=O)C1CC(c2ccccc2O)=NO1 (stereo not drawn)	41	93	i	i	i	i
CCOc1ccc(NC(=O)N2CCC(c3ccc(C)cc3)C2)cc1 (stereo not drawn)	18	i	i	i	i	i
CC1=C(C(=O)Nc2cccc(Cl)c2C)C2(CCCCCC2)OC1=O	nt	nt	nt	i	i	nt
Cn1c(CNc2nc3ccccc3n2CCN2CCCCC2)nc2ccccc21	i	i	i	i	i	i
O=C(Nc1ccc2nn(-c3ccccc3)nc2c1)c1ccc(Br)o1	13	74	i	i	i	i
O=C(Nc1ccc(Cl)cc1C(F)(F)F)C(Sc1nnc(-c2cccs2)o1)c1ccccc1 (stereo not drawn)	29.1	88.7	i	i	i	i
Cc1ccc2nc(-c3ccc(NC(=O)COc4ccccc4)cc3)sc2c1	nt	nt	nt	i	i	nt
CCN1CCCC1CNC(=O)C(=O)Nc1ccccc1 (stereo not drawn)	29.4	85.6	i	i	i	i
Cc1ccc(N(CC(=O)Nc2cccc(F)c2)S(=O)(=O)c2cccs2)cc1	nt	nt	nt	i	i	nt
CCCNC(=O)c1cc(C2CCCCN2C(=O)c2ccccc2)on1 (stereo not drawn)	nt	nt	nt	i	nt	nt
O=C(O)/C(=C\c1ccc(Br)cc1)NC(=O)c1cccs1	i	i	i	i	i	i
O=S(=O)(c1ccc(Cl)cc1)c1nnn2c1nc(NCc1ccccc1)c1sccc12	nt	nt	nt	i	i	nt
O=C(Nc1cccc(C(=O)Nc2ccc(Br)cc2)c1)c1ccccc1	15.5	i	i	i	i	i
SMILES	Cycloheximide cs	Shiga inhibitor	FBPA Giardia inh	TbPYK inhibitor	Sm TGR inh	LmPK inhibitor
O=C(Cc1ccc(NC(=O)C2CCN(C(=O)C3CC3)CC2)cc1)Nc1ccc(C(=O)N2CCOCC2)cc1	nt	nt	nt	i	nt	nt
C=CCC(O)(CCN1CCCCC1)c1ccccc1 (stereo not drawn)	i	i	i	i	25.1µM	i
Cc1ccc(S(=O)(=O)c2nc(-c3ccccc3)oc2SCC(=O)NCC2CCCO2)cc1 (stereo not drawn)	i	i	i	i	i	i
Cc1cccc(C2=NCC(=O)N(CC(=O)NCc3ccco3)c3sc4c(c32)CCCC4)c1	i	i	i	i	17.8µM	i
O=c1c2ccccc2nc(-c2ccc(Br)cc2)n1Cc1ccccc1	i	i	i	i	i	i
CC(C)(C)OC(=O)N1CCC(C(=O)N2CCC[C@H]2C(=O)O)CC1	9.6	60.1	i	i	i	i
COc1ccc(OCC(=O)O/N=C(\N)c2ccc(OC)c(OC)c2)cc1	i	i	i	i	i	i
Cc1[nH]c2ccccc2c1N=Nc1c(C)n(C)n(-c2ccccc2)c1=O	i	i	i	i	i	i
Cc1ccc(N(C(=O)Nc2ccccc2)C2=NCC(C)S2)cc1 (stereo not drawn)	22.5	90.9	i	i	i	i
O=C(O)c1ccc(N/N=C/c2ccc(C(F)(F)F)cc2)cc1	i	i	i	i	i	i
CCCCN(C(=O)Cc1ccc2c(c1)OCCO2)c1c(N)n(CC(C)C)c(=O)[nH]c1=O	nt	nt	nt	i	i	nt
Cc1ccc(NC(=O)NCc2cccnc2)cc1Cl	32.1	38.5	nt	i	i	i
CCc1ccc(NC(=O)C(=O)NCCN2CCN(Cc3ccc([N+](=O)[O-])cc3)CC2)cc1	11.3	i	i	i	i	i
